Assay results published in PubChem BioAssay (NCATS).
Results filed as inconclusive are left out. Activity calls are given as the source filed them. Unless noted, the call rests on the fitted dose curve.

How the values were obtained:
[1] = qHTS for Inhibitors of the Functional Ribonucleoprotein Complex (vRNP) of Lassa (LASV) Arenavirus: LASV Primary Screen - GLuc reporter signal (AID 1347082; calls by dose curve; tested in HEK293 reporter line; further: nearly all actives have a fitted effect of over 60% in size)
[2] = qHTS for Inhibitors of the Functional Ribonucleoprotein Complex (vRNP) of Lassa (LASV) Arenavirus: Viability assay - alamar blue signal for LASV Primary Screen (AID 1347083; calls by dose curve; tested in HEK293 reporter line; further: nearly all actives have a fitted effect of over 80% in size)
[3] = qHTS for Inhibitors of the Functional Ribonucleoprotein Complex (vRNP) of Lymphocytic Choriomeningitis Arenaviruses (LCMV): Viability assay - alamar blue signal for LCMV Primary Screen (AID 1347085; calls by dose curve; tested in HEK293 reporter line; further: nearly all actives have a fitted effect of over 80% in size)
[4] = molecular target: Nucleoprotein (Lymphocytic choriomeningitis virus (strain Armstrong)) (UniProt P09992); assay: qHTS for Inhibitors of the Functional Ribonucleoprotein Complex (vRNP) of Lymphocytic Choriomeningitis Arenaviruses (LCMV): LCMV Primary Screen - GLuc reporter signal (AID 1347086); further: nearly all actives have a fitted effect of over 70% in size
Chain of Nucleoprotein (Lymphocytic choriomeningitis virus (strain Armstrong)) (P09992 whole entry, looked up): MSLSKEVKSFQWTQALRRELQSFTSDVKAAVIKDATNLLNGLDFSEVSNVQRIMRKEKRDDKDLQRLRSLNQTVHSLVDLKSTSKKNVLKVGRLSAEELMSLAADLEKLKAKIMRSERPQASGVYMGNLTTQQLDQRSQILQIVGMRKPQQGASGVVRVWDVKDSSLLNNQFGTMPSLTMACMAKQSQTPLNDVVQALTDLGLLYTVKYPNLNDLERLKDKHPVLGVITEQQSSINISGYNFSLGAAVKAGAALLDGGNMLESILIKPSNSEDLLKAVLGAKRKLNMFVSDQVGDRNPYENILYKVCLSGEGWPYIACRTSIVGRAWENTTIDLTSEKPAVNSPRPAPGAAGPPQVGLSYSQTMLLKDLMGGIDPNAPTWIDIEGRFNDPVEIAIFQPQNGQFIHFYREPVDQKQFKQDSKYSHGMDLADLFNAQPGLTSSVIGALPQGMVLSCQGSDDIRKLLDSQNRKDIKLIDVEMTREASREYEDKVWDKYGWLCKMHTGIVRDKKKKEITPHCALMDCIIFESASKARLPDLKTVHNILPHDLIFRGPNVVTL
Further: series mostly up to about 57 µM.
On the % scale 0 is the no-effect control and ±100 the full control effect.

CCCCCCCC/C=C/C(=O)O
inactive: Potency [1] | Potency [2] | Potency [3] | Potency [4]

CCOC(=O)c1ccccc1O
inactive: Potency [1] | Potency [2] | Potency [3] | Potency [4]

NC(=O)N1c2ccccc2C=Cc2ccccc21
inactive: Potency [1] | Potency [2] | Potency [3] | Potency [4]

Oc1ccccc1-c1nnco1
inactive: Potency [1] | Potency [2] | Potency [3] | Potency [4]

Oc1ccccc1
inactive: Potency [1] | Potency [2] | Potency [3] | Potency [4]

O=P(O)(O)OCC(O)CO (configuration not stated)
inactive: Potency [1] | Potency [2] | Potency [3] | Potency [4]

C/C(=N\O)[C@@H](C)NCC(C)(C)CN[C@H](C)/C(C)=N/O
inactive: Potency [1] | Potency [2] | Potency [3] | Potency [4]

O=C(Oc1ccccc1C(=O)O)c1ccccc1O
inactive: Potency [1] | Potency [2] | Potency [3] | Potency [4]

CC(C)=CCC[C@@](C)(O)[C@H]1CC=C(C)CC1
inactive: Potency [1] | Potency [2] | Potency [3] | Potency [4]

O=c1c(-c2ccc(O)cc2)coc2cc(O)cc(O)c12
inactive: Potency [1] | Potency [2] | Potency [3] | Potency [4]

NS(=O)(=O)c1ccc(NC(=O)CCC(=O)O)cc1
inactive: Potency [1] | Potency [2] | Potency [3] | Potency [4]

CC1(COc2ccc(CC3SC(=O)NC3=O)cc2)CCCCC1 (configuration not stated)
inactive: Potency [1] | Potency [2] | Potency [3] | Potency [4]

CCCCC(=O)OCC(=O)[C@H]1[C@H](C)C[C@H]2[C@@H]3C[C@H](F)C4=CC(=O)C=C[C@]4(C)[C@@]3(F)[C@@H](O)C[C@@]21C
inactive: Potency [1] | Potency [2] | Potency [3] | Potency [4]

CC(O)C(=O)O (configuration not stated)
inactive: Potency [1] | Potency [2] | Potency [3] | Potency [4]

NCCCNCCSP(=O)(O)O
inactive: Potency [1] | Potency [2] | Potency [3] | Potency [4]

O=C1OC(CN2CCOCC2)CN1/N=C/c1ccc([N+](=O)[O-])o1 (configuration not stated)
inactive: Potency [1] | Potency [2] | Potency [3] | Potency [4]

CC(C)(C)NCC(O)COc1ccccc1OCC1CCCO1 (configuration not stated)
inactive: Potency [1] | Potency [2] | Potency [3] | Potency [4]

Cc1cc2c(cc1CC(=O)c1sccc1S(=O)(=O)Nc1onc(C)c1Cl)OCO2
inactive: Potency [1] | Potency [2] | Potency [3] | Potency [4]

C[C@@H]1O[C@@H](OC[C@H]2O[C@@H](Oc3c(-c4ccc(O)c(O)c4)oc4cc(O)cc(O)c4c3=O)[C@H](O)[C@@H](O)[C@@H]2O)[C@H](O)[C@H](O)[C@H]1O
inactive: Potency [1] | Potency [2] | Potency [3] | Potency [4]

Cn1c(=O)c2c(ncn2CC(=O)O)n(C)c1=O
inactive: Potency [1] | Potency [2] | Potency [3] | Potency [4]

CC(C)(C)NCC(O)c1cc(O)cc(O)c1 (configuration not stated)
inactive: Potency [1] | Potency [2] | Potency [3] | Potency [4]

NC[C@H]1O[C@H](O[C@H]2[C@H](O[C@@H]3O[C@H](CO)[C@@H](O)[C@H]3O)C(O)[C@H](N)C[C@@H]2N)[C@H](N)[C@@H](O)[C@@H]1O (some centres not stated)
inactive: activity change, negative = inhibition [1] -1.42% [at 11.5 µM] | activity change, negative = reduced viability [2] -0.396% [at 11.5 µM] | activity change, negative = lower viability [3] -0.301% [at 11.5 µM] | activity change, negative = inhibition [4] 40.8% [at 11.5 µM]

N#CCC(=O)NN
inactive: Potency [1] | Potency [2] | Potency [3] | Potency [4]

CCCC(=O)OCOC(=O)C1=C(C)NC(C)=C(C(=O)OC)C1c1cccc(Cl)c1Cl (configuration not stated)
inactive: Potency [1] | Potency [2] | Potency [3] | Potency [4]

NS(=O)(=O)c1cc(-c2nn[nH]n2)c(NCc2cccs2)cc1Cl
inactive: Potency [1] | Potency [2] | Potency [3] | Potency [4]

Cc1c(F)c(N2CCNC(C)C2)cc2c1c(=O)c(C(=O)O)cn2C1CC1 (configuration not stated)
inactive: Potency [1] | Potency [2] | Potency [3] | Potency [4]

CNC[C@H](O)[C@@H](O)[C@H](O)[C@H](O)CO
inactive: Potency [1] | Potency [2] | Potency [3] | Potency [4]

N[C@@H](COP(=O)(O)O)C(=O)O
inactive: Potency [1] | Potency [2] | Potency [3] | Potency [4]

CC(=O)Nc1ccc(OC(=O)c2ccccc2OC(C)=O)cc1
inactive: Potency [1] | Potency [2] | Potency [3] | Potency [4]

CC(=O)OCC(=O)[C@@]1(O)CC[C@H]2[C@@H]3CCC4=CC(=O)C=C[C@]4(C)[C@@]3(F)[C@@H](O)C[C@@]21C
inactive: Potency [1] | Potency [2] | Potency [3] | Potency [4]

CC1(C)O[C@@H]2C[C@H]3[C@@H]4CCC5=CC(=O)C=C[C@]5(C)[C@@H]4[C@@H](O)C[C@]3(C)[C@]2(C(=O)CO)O1
inactive: Potency [1] | Potency [2] | Potency [3] | Potency [4]

CC(=O)Nc1c(I)cc(I)c(C(=O)O)c1I
inactive: Potency [1] | Potency [2] | Potency [3] | Potency [4]

C=CC(N)CCC(=O)O (configuration not stated)
inactive: Potency [1] | Potency [2] | Potency [3] | Potency [4]
